Laboratory results: the supplement of paper PMC11732987, “Enantioselective OTUD7B fragment discovery through chemoproteomics screening and high-throughput optimisation” (Communications Chemistry, 2025)

Key:
Assay in all cases: log2 ratio of Biotin-Ahx-Ub-VS probe labelling (fragment/DMSO); higher = less target engagement (more negative = stronger competition), active = hit call of the paper (q ≤ 0.05, log2 ratio ≤ -1)
Conditions in all cases: compound concentration: 200 uM; treatment time: 3 h
USP34 = USP34 (UniProt Q70CQ2)
USP34, sequence (Q70CQ2 whole entry, the tested form may be a part): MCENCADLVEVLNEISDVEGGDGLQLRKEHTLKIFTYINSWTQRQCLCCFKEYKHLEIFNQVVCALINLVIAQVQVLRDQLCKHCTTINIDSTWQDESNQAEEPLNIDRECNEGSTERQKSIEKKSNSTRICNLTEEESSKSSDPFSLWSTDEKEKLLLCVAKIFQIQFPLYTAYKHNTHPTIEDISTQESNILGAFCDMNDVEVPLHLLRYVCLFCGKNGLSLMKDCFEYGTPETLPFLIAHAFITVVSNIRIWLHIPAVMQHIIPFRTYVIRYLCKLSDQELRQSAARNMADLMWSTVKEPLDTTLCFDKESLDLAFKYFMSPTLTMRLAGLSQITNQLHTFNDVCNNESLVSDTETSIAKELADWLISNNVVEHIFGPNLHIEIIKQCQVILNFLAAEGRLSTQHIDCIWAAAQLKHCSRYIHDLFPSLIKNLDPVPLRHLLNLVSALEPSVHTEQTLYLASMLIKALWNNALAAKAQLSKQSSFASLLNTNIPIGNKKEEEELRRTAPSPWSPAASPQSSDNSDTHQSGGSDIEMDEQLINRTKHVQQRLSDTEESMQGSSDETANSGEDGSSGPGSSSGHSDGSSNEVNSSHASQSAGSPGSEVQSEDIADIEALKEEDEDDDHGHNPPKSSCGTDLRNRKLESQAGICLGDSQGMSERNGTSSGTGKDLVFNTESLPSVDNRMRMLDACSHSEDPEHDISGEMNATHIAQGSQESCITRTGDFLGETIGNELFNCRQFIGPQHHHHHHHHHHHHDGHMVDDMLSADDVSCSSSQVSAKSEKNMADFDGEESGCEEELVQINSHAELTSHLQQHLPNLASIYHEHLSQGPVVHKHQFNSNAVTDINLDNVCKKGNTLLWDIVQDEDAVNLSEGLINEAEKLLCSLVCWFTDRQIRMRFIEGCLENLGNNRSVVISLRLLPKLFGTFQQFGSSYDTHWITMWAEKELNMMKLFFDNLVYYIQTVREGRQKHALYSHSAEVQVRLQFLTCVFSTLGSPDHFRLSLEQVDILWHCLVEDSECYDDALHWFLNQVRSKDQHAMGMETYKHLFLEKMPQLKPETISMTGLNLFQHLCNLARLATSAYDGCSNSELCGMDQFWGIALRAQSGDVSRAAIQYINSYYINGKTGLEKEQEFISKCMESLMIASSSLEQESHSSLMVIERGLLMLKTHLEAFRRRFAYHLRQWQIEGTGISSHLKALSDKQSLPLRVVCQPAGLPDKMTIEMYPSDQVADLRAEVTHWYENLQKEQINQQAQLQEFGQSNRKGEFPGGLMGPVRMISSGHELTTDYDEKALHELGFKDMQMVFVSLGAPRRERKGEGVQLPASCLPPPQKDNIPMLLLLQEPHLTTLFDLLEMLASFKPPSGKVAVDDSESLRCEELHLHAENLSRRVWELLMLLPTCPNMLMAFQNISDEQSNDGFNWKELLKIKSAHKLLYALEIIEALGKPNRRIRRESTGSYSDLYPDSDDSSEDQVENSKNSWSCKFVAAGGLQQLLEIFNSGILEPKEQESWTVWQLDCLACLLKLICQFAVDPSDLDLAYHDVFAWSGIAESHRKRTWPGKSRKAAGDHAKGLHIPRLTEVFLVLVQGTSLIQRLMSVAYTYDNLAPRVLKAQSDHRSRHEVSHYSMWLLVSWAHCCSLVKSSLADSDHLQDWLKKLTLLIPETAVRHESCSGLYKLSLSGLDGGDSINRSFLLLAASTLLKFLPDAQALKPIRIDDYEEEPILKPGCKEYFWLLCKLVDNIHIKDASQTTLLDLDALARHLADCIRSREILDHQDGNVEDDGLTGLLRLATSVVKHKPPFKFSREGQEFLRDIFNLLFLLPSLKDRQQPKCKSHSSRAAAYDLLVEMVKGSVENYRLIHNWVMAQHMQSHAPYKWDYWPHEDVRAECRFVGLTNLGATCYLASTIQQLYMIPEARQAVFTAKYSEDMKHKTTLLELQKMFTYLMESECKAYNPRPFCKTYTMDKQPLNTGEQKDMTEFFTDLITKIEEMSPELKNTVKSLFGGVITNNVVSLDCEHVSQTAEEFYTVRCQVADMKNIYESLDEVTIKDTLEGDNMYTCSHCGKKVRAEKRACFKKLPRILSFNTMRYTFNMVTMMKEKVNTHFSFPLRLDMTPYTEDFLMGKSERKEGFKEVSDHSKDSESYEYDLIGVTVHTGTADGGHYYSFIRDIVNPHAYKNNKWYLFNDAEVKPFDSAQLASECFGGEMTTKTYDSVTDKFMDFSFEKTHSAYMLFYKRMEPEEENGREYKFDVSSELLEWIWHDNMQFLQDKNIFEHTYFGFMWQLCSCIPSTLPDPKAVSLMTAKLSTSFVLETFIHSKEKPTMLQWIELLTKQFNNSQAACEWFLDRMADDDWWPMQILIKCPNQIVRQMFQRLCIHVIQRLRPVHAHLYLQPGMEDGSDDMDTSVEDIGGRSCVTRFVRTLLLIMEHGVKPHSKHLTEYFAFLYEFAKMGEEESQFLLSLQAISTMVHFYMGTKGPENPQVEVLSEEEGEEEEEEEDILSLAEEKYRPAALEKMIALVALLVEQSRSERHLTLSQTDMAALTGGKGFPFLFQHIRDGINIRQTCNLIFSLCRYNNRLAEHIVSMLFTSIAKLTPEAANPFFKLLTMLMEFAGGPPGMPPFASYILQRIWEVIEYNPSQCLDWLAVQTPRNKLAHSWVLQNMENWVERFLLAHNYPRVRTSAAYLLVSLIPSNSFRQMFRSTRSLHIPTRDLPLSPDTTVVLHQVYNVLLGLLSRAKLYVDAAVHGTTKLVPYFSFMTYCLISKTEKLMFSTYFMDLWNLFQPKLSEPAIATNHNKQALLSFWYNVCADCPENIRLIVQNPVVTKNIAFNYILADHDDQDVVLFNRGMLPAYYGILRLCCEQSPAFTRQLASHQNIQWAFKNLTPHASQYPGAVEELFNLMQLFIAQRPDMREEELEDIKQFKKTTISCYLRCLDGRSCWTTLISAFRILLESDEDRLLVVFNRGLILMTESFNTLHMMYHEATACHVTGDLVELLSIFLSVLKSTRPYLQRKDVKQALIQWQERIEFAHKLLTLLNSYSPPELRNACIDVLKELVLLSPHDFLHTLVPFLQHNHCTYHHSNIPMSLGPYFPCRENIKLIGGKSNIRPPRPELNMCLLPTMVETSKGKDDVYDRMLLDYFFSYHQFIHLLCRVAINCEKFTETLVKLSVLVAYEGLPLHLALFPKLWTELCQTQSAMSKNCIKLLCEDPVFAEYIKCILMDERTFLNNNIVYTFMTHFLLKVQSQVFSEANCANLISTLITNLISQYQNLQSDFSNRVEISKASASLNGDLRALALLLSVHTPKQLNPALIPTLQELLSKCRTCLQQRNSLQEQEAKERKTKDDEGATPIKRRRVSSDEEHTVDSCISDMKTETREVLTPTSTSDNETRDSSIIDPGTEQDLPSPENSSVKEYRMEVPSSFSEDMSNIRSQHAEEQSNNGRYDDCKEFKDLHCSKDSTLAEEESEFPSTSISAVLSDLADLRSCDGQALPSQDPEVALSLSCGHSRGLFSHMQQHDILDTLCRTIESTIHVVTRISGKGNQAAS
In short: (§1)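 HEK293T lysate (495 µg per sample, in Tris/CHAPS/IGEPAL buffer with protease inhibitors) was exposed in triplicate for 3 h to fragment at 200 µM or to vehicle, then to Biotin-Ahx-Ub-VS at 0.5 µM final for 1 h. Labelled DUBs were enriched on NeutrAvidin, digested with LysC and trypsin, and analysed by diaPASEF LC-MS/MS. Spectronaut label-free quantities were normalised to the global median, and values are average log2 ratios of fragment over vehicle from an unpaired t-test. Only proteins with ≥2 unique peptides were used.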

USP36 = target: T1, USP36 (UniProt Q9P275)
T1 sequence (whole entry): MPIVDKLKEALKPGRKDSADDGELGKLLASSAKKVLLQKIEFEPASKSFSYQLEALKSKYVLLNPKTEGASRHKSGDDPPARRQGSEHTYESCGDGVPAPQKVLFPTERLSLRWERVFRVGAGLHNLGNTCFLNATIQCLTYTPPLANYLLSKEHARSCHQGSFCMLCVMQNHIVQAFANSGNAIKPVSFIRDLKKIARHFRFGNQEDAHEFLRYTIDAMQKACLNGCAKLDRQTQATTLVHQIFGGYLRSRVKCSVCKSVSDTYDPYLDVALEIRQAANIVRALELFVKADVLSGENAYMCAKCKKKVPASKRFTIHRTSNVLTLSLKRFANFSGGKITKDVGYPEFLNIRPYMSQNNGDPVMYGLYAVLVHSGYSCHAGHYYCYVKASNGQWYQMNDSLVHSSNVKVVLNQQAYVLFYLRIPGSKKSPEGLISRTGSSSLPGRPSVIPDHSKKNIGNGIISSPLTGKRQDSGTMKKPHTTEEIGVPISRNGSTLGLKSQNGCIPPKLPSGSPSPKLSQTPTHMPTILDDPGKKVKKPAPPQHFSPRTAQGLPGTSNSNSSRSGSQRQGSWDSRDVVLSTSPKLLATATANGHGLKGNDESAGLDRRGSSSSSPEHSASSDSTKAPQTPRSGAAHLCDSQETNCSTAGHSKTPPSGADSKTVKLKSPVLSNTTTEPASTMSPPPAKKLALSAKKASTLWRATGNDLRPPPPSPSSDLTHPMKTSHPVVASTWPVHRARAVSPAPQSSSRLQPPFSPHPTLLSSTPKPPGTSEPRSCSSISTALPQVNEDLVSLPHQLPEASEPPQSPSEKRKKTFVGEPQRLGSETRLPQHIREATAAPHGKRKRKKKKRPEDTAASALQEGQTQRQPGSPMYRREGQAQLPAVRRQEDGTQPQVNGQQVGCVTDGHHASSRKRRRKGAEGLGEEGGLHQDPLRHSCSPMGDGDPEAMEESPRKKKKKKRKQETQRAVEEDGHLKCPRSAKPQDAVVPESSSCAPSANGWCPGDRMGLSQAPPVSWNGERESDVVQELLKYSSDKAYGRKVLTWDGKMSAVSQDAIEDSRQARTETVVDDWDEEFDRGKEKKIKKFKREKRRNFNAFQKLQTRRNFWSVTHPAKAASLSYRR
In short: as §1

USP38 = target: T2, USP38 (UniProt Q8NB14)
T2 sequence (whole entry): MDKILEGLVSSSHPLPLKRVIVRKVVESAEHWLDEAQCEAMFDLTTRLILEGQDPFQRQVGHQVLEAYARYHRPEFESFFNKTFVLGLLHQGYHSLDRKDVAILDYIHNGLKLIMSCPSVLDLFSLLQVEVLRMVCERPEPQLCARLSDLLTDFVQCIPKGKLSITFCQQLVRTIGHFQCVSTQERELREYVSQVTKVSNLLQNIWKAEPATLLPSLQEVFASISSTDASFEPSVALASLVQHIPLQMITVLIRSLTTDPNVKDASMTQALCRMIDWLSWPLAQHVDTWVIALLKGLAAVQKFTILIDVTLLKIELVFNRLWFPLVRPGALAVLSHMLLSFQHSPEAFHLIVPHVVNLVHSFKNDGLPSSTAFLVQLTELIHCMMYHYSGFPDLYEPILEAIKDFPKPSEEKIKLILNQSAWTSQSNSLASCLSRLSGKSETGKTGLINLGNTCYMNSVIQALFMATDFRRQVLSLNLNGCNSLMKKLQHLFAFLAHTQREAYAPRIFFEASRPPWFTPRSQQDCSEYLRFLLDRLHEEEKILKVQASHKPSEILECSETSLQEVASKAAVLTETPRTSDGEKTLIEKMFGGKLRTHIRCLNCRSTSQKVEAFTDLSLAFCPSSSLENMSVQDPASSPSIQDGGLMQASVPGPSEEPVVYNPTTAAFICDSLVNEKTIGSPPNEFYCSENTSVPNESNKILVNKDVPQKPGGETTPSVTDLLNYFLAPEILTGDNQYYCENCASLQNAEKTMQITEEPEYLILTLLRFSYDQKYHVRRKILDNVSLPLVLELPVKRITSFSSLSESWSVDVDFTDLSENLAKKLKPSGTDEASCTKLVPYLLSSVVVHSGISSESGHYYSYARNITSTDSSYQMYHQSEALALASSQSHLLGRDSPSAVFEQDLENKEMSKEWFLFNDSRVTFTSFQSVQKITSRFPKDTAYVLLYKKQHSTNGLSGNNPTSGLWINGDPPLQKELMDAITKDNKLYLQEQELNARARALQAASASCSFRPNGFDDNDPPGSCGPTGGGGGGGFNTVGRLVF
In short: as §1

USP39 = target: T3, USP39 (UniProt Q53GS9)
T3 sequence (whole entry): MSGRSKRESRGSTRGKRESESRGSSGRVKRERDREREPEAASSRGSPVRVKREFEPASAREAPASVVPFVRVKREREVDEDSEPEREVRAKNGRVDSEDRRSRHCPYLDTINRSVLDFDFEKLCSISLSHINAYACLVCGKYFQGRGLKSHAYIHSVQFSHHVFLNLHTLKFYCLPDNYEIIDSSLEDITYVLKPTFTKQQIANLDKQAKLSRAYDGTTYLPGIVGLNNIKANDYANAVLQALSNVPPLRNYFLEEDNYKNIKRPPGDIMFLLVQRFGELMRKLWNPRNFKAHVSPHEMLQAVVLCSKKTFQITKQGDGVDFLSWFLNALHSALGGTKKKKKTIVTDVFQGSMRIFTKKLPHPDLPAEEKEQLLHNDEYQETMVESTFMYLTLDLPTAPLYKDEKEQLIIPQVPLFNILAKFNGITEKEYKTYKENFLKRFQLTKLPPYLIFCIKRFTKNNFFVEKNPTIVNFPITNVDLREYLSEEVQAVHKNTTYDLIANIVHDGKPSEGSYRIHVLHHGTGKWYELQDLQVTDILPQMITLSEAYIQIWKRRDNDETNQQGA
In short: as §1

USP4 = target: T4, USP4 (UniProt Q13107)
T4 sequence (whole entry): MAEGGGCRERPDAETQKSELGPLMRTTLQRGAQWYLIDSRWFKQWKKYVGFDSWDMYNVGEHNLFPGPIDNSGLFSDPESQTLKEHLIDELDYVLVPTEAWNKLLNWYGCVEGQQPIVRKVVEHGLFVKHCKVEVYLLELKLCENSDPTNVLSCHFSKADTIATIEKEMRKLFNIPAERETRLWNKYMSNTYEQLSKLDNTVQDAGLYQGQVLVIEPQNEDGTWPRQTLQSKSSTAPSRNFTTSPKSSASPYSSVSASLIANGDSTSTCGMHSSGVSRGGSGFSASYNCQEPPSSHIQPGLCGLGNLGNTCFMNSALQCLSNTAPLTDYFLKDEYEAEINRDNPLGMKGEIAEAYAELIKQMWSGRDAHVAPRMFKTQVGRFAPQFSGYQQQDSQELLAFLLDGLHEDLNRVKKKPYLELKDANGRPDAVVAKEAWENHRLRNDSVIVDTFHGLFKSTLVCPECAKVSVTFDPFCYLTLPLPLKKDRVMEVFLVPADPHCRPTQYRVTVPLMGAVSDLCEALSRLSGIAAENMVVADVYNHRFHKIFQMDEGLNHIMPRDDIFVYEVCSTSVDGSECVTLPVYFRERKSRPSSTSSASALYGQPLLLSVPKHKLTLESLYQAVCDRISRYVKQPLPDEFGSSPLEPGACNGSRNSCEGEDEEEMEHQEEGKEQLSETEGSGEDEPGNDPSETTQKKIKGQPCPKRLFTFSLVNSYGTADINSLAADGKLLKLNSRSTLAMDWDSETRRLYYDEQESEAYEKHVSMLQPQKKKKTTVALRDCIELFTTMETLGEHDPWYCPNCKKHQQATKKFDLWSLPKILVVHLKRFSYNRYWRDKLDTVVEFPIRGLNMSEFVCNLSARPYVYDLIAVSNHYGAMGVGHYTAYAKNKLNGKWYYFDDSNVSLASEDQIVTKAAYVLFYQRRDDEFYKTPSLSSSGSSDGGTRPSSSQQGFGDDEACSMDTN
In short: as §1

Measured: log2 ratio of Biotin-Ahx-Ub-VS probe labelling

CN1C(=O)c2ccc(NC(=O)CCl)cc2C1=O
inactive: USP34 -0.233 | USP36 0.0568 | USP38 -0.169 | USP39 0.16 | USP4 -0.181
